PubChem BioAssay AID990 (National Center for Advancing Translational Sciences (NCATS), 2007)
Active and inactive are the calls of the source.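 The calls were made as follows: active = compound that made reporter-free parental cells show up as glowing objects under laser imaging, so likely a fluorescent false positive; inactive = the rest.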

assay: Parental Cell Counter Screen Assay for Epigenetic Modulators; details: parental c127i cells, compound fluorescence imaging, 30 h
Excerpt: NIH Molecular Libraries Screening Centers Network [MLSCN] NIH Chemical Genomics Center [NCGC] MLSCN Grant: 1 X01 MH079860-01 Assay Provider: Elisabeth D. Martinez, University of Texas SW Medical Center NCGC Assay Overview: This assay is a counter screen for the Locus Derepression (LDR) assay (PubChem AID 597). The LDR assay detects the derepression of a GFP reporter that is stably integrated in a region of the genome of murine c127i mammary cells that is presumably silenced. Compounds that cause derepression of the locus to express GFP are identified by enumerating GFP positive cells using a laser-scanning microplate cytometer. […] Compounds active in the parental c127i cells are likely fluorescent.
NCGC Assay Protocol Summary: Two hundred and fifty cells in 5 uL per well were dispensed into black, clear-bottom 1536-well plates. Twenty-three nL compound was transferred to the assay plate and cells were incubated 30 hours at 37 C. Medium was removed, cells were washed two times with PBS, and fluorescent cells were enumerated as objects between the sizes of 20 to 120 um width and depth using a laser-scanning microplate imager (Acumen Explorer Ex3, TTP Labtech).

SMILES | outcome | Potency
CC(C)C(=O)NC(c1ccco1)c1ccc2cccnc2c1O (stereo not given) | inactive | –
COc1ccc(NC(c2ccccn2)c2ccc3cccnc3c2O)cc1 (stereo not given) | inactive | –
COc1ccc(C(=O)NC(c2ccco2)c2cc(Cl)c3cccnc3c2O)cc1 (stereo not given) | inactive | –
c1cnn(-c2nc(N3CCOCC3)nc(N3CCOCC3)n2)c1 | inactive | –
COc1ccc(C)cc1NC(c1ccccn1)c1ccc2cccnc2c1O (stereo not given) | inactive | –
CCN1CSC(=S)N(CC)C1 | inactive | –
O=Nc1ccc(O)c2ncccc12 | inactive | –
O=C1OCCC1Sc1cccc2cccnc12 (stereo not given) | inactive | –
CN1C(=S)SC(c2ccccc2)N(C)C1c1ccccc1 (stereo not given) | inactive | –
Cc1cc(NC(c2ccccn2)c2ccc3cccnc3c2O)no1 (stereo not given) | inactive | –
CN1CCN(Cc2cc(Cl)c3cccnc3c2O)CC1 | inactive | –
CCNc1nc(NCC)nc(-n2nc(C)cc2C)n1 | inactive | –
CC(C)C(=O)NC(c1cccs1)c1cc(Cl)c2cccnc2c1O (stereo not given) | inactive | –
CC(C)C(=O)NC(c1ccc(N(C)C)cc1)c1ccc2cccnc2c1O (stereo not given) | inactive | –
COc1ccc(C(NC(=O)C(C)C)c2ccc3cccnc3c2O)cc1 (stereo not given) | inactive | –
O=C(CSc1cccc2cccnc12)NCc1ccccc1 | inactive | –
CC(C)C(=O)NC(/C=C/c1ccccc1)c1cc([N+](=O)[O-])c2cccnc2c1O (stereo not given) | inactive | –
O=C(CSc1cccc2cccnc12)N1CCCC1 | inactive | –
c1ccc(Nc2nc(Nc3ccccc3)nc(-n3cccn3)n2)cc1 | inactive | –
CC(C)C(=O)NC(c1ccc(C(C)C)cc1)c1cc(Cl)c2cccnc2c1O (stereo not given) | inactive | –

SMILES | outcome | Potency
O=C(CSc1cccc2cccnc12)Nc1ccccc1 | inactive | –
CN(C)C(=O)CSc1cccc2cccnc12 | inactive | –
O=C(Cc1ccccc1)NC(c1ccco1)c1ccc2cccnc2c1O (stereo not given) | inactive | –
COC(=O)c1cccc(NC(c2ccccn2)c2ccc3cccnc3c2O)c1 (stereo not given) | inactive | –
CC(/C=C/C(=O)NO)=C\[C@@H](C)C(=O)c1ccc(N(C)C)cc1 | inactive | –
CCN(CC)c1ccc2cc(-c3nc4ccccc4[nH]3)c(=O)oc2c1 | – | 410 nM [fluorescent] (active)
Cc1ccc(N=Nc2ccc(O)c3ncccc23)cc1C | inactive | –
O=C(Oc1cccc2cccnc12)c1ccc(Br)o1 | inactive | –
Cc1ccc2ccc(C(Nc3cccc(Cl)c3)c3ccccn3)c(O)c2n1 (stereo not given) | inactive | –
Oc1c(C(Nc2ccccn2)c2ccccn2)ccc2cccnc12 (stereo not given) | inactive | –
O=C(CC(c1ccco1)S(=O)(=O)c1ccccc1)c1ccc(F)cc1 (stereo not given) | inactive | –
Cc1cc(C)n(-c2nc(NC(C)C)nc(NC(C)(C)C)n2)n1 | inactive | –
COCc1cc(CN2CCN(C)CC2)c(O)c2ncccc12 | inactive | –
Oc1c(C(Nc2ccccn2)c2ccco2)cc(Cl)c2cccnc12 (stereo not given) | inactive | –
CCCCC1CC1C(=O)Nc1ccc(OC)c(OC)c1 (stereo not given) | inactive | –
Oc1ccc(COCc2ccccc2)c2cccnc12 | inactive | –
CC(C)C(=O)NC(c1ccco1)c1cc(Cl)c2cccnc2c1O (stereo not given) | inactive | –
COc1cccc(C(=O)NC(c2ccco2)c2cc(Cl)c3cccnc3c2O)c1 (stereo not given) | inactive | –
CC(C)C(=O)NC(c1ccc(Cl)cc1Cl)c1ccc2cccnc2c1O (stereo not given) | inactive | –
CC(C)C(=O)NC(c1ccco1)c1cc([N+](=O)[O-])c2cccnc2c1O (stereo not given) | inactive | –
